Measured values from PubChem BioAssay AID449762 (Southern Research Specialized Biocontainment Screening …, 2010).
Where “and” joins values, the source holds several entries; their conditions need not be identical. Equal entries are not always repeated. About 1,900 (0.58%) of roughly 330,000 compounds were called active. Roughly 4% stayed inconclusive and do not appear here. These entries were drawn from the full list. Entries with a potency or affinity are not part of this list. Values without a mark were called inactive. No stated cut-off is given here; in the data, inconclusive means inhibition above about 70% without an active follow-up result; inactive means below that.

Assay: M. tuberculosis growth inhibition, HTS (AID 449762);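 further: bacterial growth assessed after seven days of incubation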
Settings: M. tuberculosis H37Rv growth inhibition, 7H9 media; at 25 µM; hits give high values

| SMILES | inhibition |
| --- | --- |
| Cc1ccc(NC2=C/C(=N/S(=O)(=O)c3cccs3)c3ccccc3C2=O)cc1C | 5.44% |
| Cc1ccc(NC2=C/C(=N/S(=O)(=O)c3cccs3)c3ccccc3C2=O)cc1 | 62.9% |
| COc1ccc(Cl)cc1NC(=O)Nc1ccc(Br)cn1 | 5.18% |
| CC(Oc1ccc(-c2nccc(-c3ccccn3)n2)cc1)C(=O)NN (centres undefined) | -4.92% |
| O=C(O)COc1ccc(-c2nccc(-c3ccccn3)n2)cc1 | 0.08% |
| O=C(CSc1nc2ccccc2s1)CSc1nc2ccccc2s1 | 12% |
| CC(=O)CSc1nc2ccccc2s1 | -0.04% |
| FC(F)(F)c1nc2ccccc2c2nc3ccccc3n12 | 9.4% |
| c1ccc(-c2nc3ccccc3c3nc4ccccc4n23)cc1 | -1.99% |
| COc1ccc(Cc2nc3ccc(C(=O)NCCSC)cc3o2)cc1 | 2.47% |
| COC(=O)CCNC(=O)c1ccc2nc(Cc3ccc(OC)c(OC)c3)oc2c1 | -1.6% |
| C/C(=N\NC(=O)C1CC1c1ccccc1)c1ccc(C)s1 (centres undefined) | -2.49% |
| CCOC(=O)Cc1nn(Cc2nc(-c3ccc(C)cc3)cs2)c(=O)c2ccccc12 | -4.15% |
| Cn1nc(-c2ccc(OCC(N)=O)cc2)c2ccccc2c1=O | -19.8% |
| CNC(=O)COc1ccc(-c2nn(C)c(=O)c3ccccc23)cc1 | -7.66% |
| CCOC(=O)N1CCN(S(=O)(=O)c2ccc(C(=O)Nc3nc4c(s3)CC(C)CC4)cc2)CC1 (centres undefined) | 16.7% |
| C#CCn1cnc2c(oc3ccccc32)c1=O | 2.24% |
| COc1ccc(Br)cc1-c1nc(CCl)cs1 | 60.4% |
| Cc1cc(C)n2nc(CC#N)c(C#N)c2n1 | 1.45% |
| N#C/C(=C\c1ccccn1)c1ccccn1 | -3.85% |

| SMILES | inhibition |
| --- | --- |
| CCc1ccc(N2C(=O)CN(Cc3cccs3)C2=S)cc1 | 38.7% |
| COc1ccc(OCc2nc(N)nc(Nc3ccccc3OC)n2)cc1 | 2.69% |
| COc1ccccc1Nc1nc(N)nc(CN2CCN(Cc3ccccc3)CC2)n1 | 43.2% |
| O=C(CNC(=O)c1ccc(Br)o1)NC12CC3CC(CC(C3)C1)C2 | 5.74% |
| COc1ccc(CN2C(=NC(=O)COc3ccccc3)SC3CS(=O)(=O)CC32)cc1 (centres undefined) | -7.1% |
| Cc1cc(C)n2nc(SCCCC(=O)c3ccc(F)cc3)nc2n1 | -9.89% |
| CN(C)N=Nc1ccc2nc[nH]c2c1 | -2.52% |
| NC(=O)c1[nH]cnc1N | -17.9% and 7.5% |
| O=C1CCCCN1CCC(=O)N1CCCC(N2CCN(c3cccc(Cl)c3)CC2)C1 (centres undefined) | -10.9% |
| O=C(NNC(=O)C1CC(c2cccs2)=NO1)Nc1ccc(Cl)cc1 (centres undefined) | -0.49% |
| Cc1cc(=O)[nH]c(SCC(=O)N(CCC#N)c2ccccc2)c1C#N | -2.5% |
| CCCCNC(=S)N1CCn2cccc2C1c1cccnc1 (centres undefined) | -0.76% |
| C=C1C(=O)[C@@]23[C@H](O)C[C@@H]4C(C)(C)CC[C@H](O)[C@]4(C)[C@@H]2C[C@H](O)[C@@H]1[C@H]3O | 62.1% |
| COc1cc(-c2ccc3c(=O)c4ccccc4sc3c2)cc(OC)c1OC | 8.35% |
| CCOC(=O)c1c(C)oc2ccc(NS(=O)(=O)c3ccc4c5c(cccc35)C(=O)N4)cc12 | 62.7% |
| Cc1oc2c(cc(NS(=O)(=O)c3ccc4c5c(cccc35)C(=O)N4)c3ccccc32)c1C(=O)OC(C)C | 51% |
| Nc1nc(SCc2ccc(Cl)cc2Cl)ns1 | 22.1% |
| Nc1nc(SCc2ccccc2)ns1 | 15% |
| CC1(C)CC[C@]2(C(=O)O[C@@H]3OC(CO)[C@@H](O)[C@H](O)[C@H]3O)CC[C@]3(C)C(=CCC4[C@@]5(C)CC[C@H](O[C@@H]6OC(C(=O)O)[C@@H](O)[C@H](O)[C@H]6O)C(C)(C)C5CC[C@]43C)[C@@H]2C1 (some centres undefined) | 1.92% |
| CN(CC(=O)Nc1cccc(F)c1)C(=O)c1ccc(-c2cccc(C(F)(F)F)c2)o1 | 0.48% |

| SMILES | inhibition |
| --- | --- |
| CCOc1ccccc1N(CC(=O)Nc1cccc2ccccc12)S(C)(=O)=O | -0.92% |
| CC1(C)Cc2c(c(N3CCOCC3)nc3sc4c(NCC5CCCO5)nnnc4c23)CS1 (centres undefined) | 11.7% |
| CC1(C)Cc2c(c(N3CCOCC3)nc3sc4c(NCCN5CCOCC5)nnnc4c23)CS1 | 36.9% |
| O=S(=O)(NC1=NCCC1)c1cccc(NS(=O)(=O)c2ccc(OC(F)(F)F)cc2)c1 | -9.41% |
| COc1ccccc1N(CC(=O)NCCc1ccccc1)C(=O)CCC(=O)Nc1ccccn1 | -2.52% |
| COc1ccc(NC(=O)N2CCC3(CC2)OCCO3)cc1OC | 1.68% |
| COc1ccc(NC(=O)CSc2nnc(-c3ccco3)n2N)cc1Cl | 46.6% |
| COc1ccc(NC(=O)CSc2nnc(-c3ccccn3)n2N)cc1 | 8.63% |
| CC(C)(C)c1ccc(C(=O)NCC(=O)NNC(=O)c2ccccc2O)cc1 | 8.86% |
| O=C(N/N=C/c1ccncc1)c1cc2c(ccc3ccccc32)o1 | 1.21% |
| O=C(O)c1ccc(/C=N/NC(=O)c2cc3c(ccc4ccccc43)o2)cc1 | 4.81% |
| CC(C)(C)c1ccc(OCC(=O)Nc2ccc(C(=O)Nc3ccccc3C(=O)O)cc2)cc1 | -6.72% |
| Cc1ccc(N=Cc2ccc[nH]2)c(O)c1 | 2.98% |
| Fc1ccc(N=Cc2ccc[nH]2)cc1 | 13.1% |
| O=C1NCC(O)=C1C=NCCCO | -4.48% |
| O=C1NCC(O)=C1C=NCCO | 4.69% |
| N#CCCn1cc(C(=O)Nc2cccc(C(=O)O)c2)c(-c2ccc(Cl)cc2)n1 | -2.32% |
| Cc1ccccc1COc1ccc(-c2nnn(CC(=O)O)n2)cc1 | 0.49% |
| CCOc1ccc(NC(=O)CN(C)C(=O)c2c(-c3ccccc3)noc2C)cc1OCC | -10.4% |
